From ChEMBL document CHEMBL4513216, “Probing the Open Global Health Chemical Diversity Library for Multistage-Active Starting Points for Next-Generation Antimalarials” (ACS Infect Dis, 2020)
Screen size: about 69,000 compounds; about 8,600 (12%) showed an effect of 50% or more. For the sample, strong results were picked, then their nearest neighbours and some compounds at random.

Test system: Plasmodium berghei
Assay: Screen against P. berghei liver stage (PbLuc), transformed with Luciferase, at 10uM
Assay type: functional, HepG2
Settings: tested at 10 uM

Row | SMILES | INHIBITION [%]
1 | COCCNS(=O)(=O)c1c(C)sc2ccccc12 | -35
2 | Cc1noc(C2CCC3(CCN(C(=O)c4ncccn4)CC3)O2)n1 (stereo unspecified) | -14.2
3 | Cn1ccc(C(=O)N2CCOC(c3ccccc3)C2)cc1=O (stereo unspecified) | 50.5
4 | Cc1cnc2n(c1=O)C(CC(=O)NCc1cccnc1)CS2 (stereo unspecified) | 40.9
5 | COc1cc2nc(C)n(CC(=O)NCCCO)c(=O)c2cc1OC | -5.01
6 | CCc1ccc(C2CCCN2C(=O)CNC(=O)CCC(C)C)o1 (stereo unspecified) | 64.8
7 | Nc1nc(CCCNC(=O)c2ccc(C3CCCNC3)cc2)cs1 (stereo unspecified) | -3.58
8 | CC(C)(C)n1ncc2c1NC(=O)CC2c1cccc(F)c1 (stereo unspecified) | 89.4
9 | CCc1nc(C)sc1CN1C[C@@H](C)[C@@](C)(O)C1 | 14.9
10 | CN1CCN(C2CCCC2)C(CCO)C1 (stereo unspecified) | 7.24
11 | CCc1nc(N)nc(N2CCCC3(CCOCC3)C2)c1C | 50
12 | Cc1noc(C)c1CCc1nc(C2CCOC2)no1 (stereo unspecified) | -94.3
13 | CC(C)Cc1cc(C(=O)NCCc2nnc(N)s2)n(C)n1 | -24.7
14 | CCOCCOC(C)C(=O)NCc1ccc(N2CCCCC2)cc1 (stereo unspecified) | 21.7
15 | Cc1ccccc1-n1cc(-c2ccnc(NC(CO)C(C)C)n2)cn1 (stereo unspecified) | 95.7
16 | O=S(=O)(N[C@H]1CC[C@H]1NC1Cc2ccccc2C1)c1cccnc1 | 68.3
17 | Cc1ncc(CN(C)CCO)c2cc(C(=O)c3ccc(Br)cc3)oc12 | 36.8
18 | CCc1nc(C2CCCN2C(=O)c2ccc3c(c2)[nH]c(=O)n3C)no1 (stereo unspecified) | -21.7
19 | O=C(CSC(F)(F)F)N1CCC2(CCCN(C3CCOCC3)C2=O)C1 (stereo unspecified) | -36.6

Row | SMILES | INHIBITION [%]
20 | COc1ccc(OCCN(C)CCCn2cnc3c(N)ncnc32)cc1 | 10.6
21 | CC[C@@H]1N(Cc2ccc(F)cc2)CCC[C@]12CCC(=O)N2CCOC | -69.5
22 | CCOCCCNCc1cc(O)c2cc(C)ccc2n1 | 0.672
23 | CC(=O)c1cccc(OCCCC(=O)N(C)Cc2cscn2)c1 | 5.68
24 | C=C(Br)CN(C)C1CCN(CCc2ccccn2)CC1 | -9.37
25 | O=C(c1cscn1)N1CCC2(CN(Cc3nccs3)C2)C1 | 15.9
26 | CC(=O)Nc1nc(C(=O)NCc2ccnc(N3CCCC3)c2)cs1 | 9.14
27 | CCC(Nc1cccc(Oc2ccc(C#N)cc2)c1)C(N)=O (stereo unspecified) | 29.6
28 | CN(Cc1cccnc1)C1CCCN(Cc2noc(C3CC3)n2)C1 (stereo unspecified) | 57.45
29 | CC(c1cc(O)nc(NC2CCCC2)n1)n1ncc2ccccc2c1=O (stereo unspecified) | 4.8
30 | Cc1nccn1-c1nccnc1C1CCN(Cc2ccc(F)cc2)CC1 | 71.1
31 | CSCC(=O)N1CCc2c(cnc(C)c2-c2noc(-c3cc[nH]n3)n2)C1 | 12.1
32 | O=C(c1c2c(NCC3CC3)ncnc2n2ccccc12)N1CCCC1 | 26.5
33 | CC(C)C[C@H](N)c1nnc(SCC(N)=O)o1 | -21.4
34 | Cc1cc(C(=O)NCc2cccn2C)nn1C | 9.55
35 | CCc1nnc(CN(CC)C(=O)C2CC(=O)N(C(C)(C)C)C2)o1 (stereo unspecified) | 35.8
36 | CC(C)NC(=O)[C@H]1C[C@H]2CN(C(=O)NCCc3ccccc3)C[C@@H]1O2 | 5.67
37 | O=C(c1ccnnc1)N1C[C@H](OCC2CCOCC2)[C@H]2OCCC[C@H]21 | 4.68
38 | CCc1nccn1C1CCCN(C(=O)c2ccc3c(c2)OCO3)C1 (stereo unspecified) | 34.9

Row | SMILES | INHIBITION [%]
39 | CCS(=O)(=O)N1CCC2(CC1)CN(CC1CCOC1)c1ccccc12 (stereo unspecified) | 73.8
40 | CN(Cc1ccc(N(C)C)cc1)C(=O)c1cc2c([nH]c1=O)CCCC2=O | -42.975
41 | CN(C)c1nc(N2CCCC2)nc2c1CCN(C(=O)c1ccco1)CC2 | 28.2
42 | Cc1ncsc1-c1nnc(C2CCN(Cc3cccc(F)c3F)CC2)o1 | 54.5
43 | CN(Cc1n[nH]c2c1CCC2)C(=O)c1cc(-c2cccn2C)n[nH]1 | -7.53
44 | CC(NC(=O)NCc1ccccc1Cl)c1ccccn1 (stereo unspecified) | -49.5
45 | CCN1Cc2ccccc2CC2(CCN(CC(=O)O)CC2)C1=O | 37.5
46 | CCN(C)c1ccc(CNS(=O)(=O)CC2CCCO2)cc1F (stereo unspecified) | 24.4
47 | Cc1ccc2c(c1)CN(C(=O)C1CCCCC1)C(CN(C)C)CO2 (stereo unspecified) | 60.3
48 | c1ccc2sc(N3CCCC4(CCOC4)C3)nc2c1 (stereo unspecified) | -50.5
49 | Cc1cccc(CC2CCCN(C(=O)C3CCOCC3)C2)n1 (stereo unspecified) | 30.4
50 | O=C1NC[C@H]2CN(Cc3ccccn3)CCN12 | -17.2
51 | CN(Cc1ccc(F)cc1)C(=O)Nc1cccnc1N1CCCC1 | -2.33
52 | CCOc1ncccc1NC(=O)N1CCN(Cc2ccncc2)CC1 | 18.75
53 | COc1ccc(Cn2c(=O)n(C)c(=O)c3sccc32)cc1 | 75.7
54 | CC(C)N1CCC[C@H]1C(=O)NCC1CCN(c2cnn(C)c(=O)c2)CC1 | 15.1
55 | Cc1cc(C)cc(CN2CCN(Cc3ccc4nonc4c3)CC2=O)c1 | 37.6
56 | CCOCCN1CCN(Cc2cccc(C(=O)N(C)C)c2)CC1CC (stereo unspecified) | 25.6
